aSyn yeast inh – rescues yeast growth from alpha-synuclein toxicity; actives 0.14% (n = 370,000); Potency, µM (series often up to 46.1 µM), actives largely listed as activators; Yeast expressing alpha-synuclein, growth rescue, BacTiter-Glo, 24 h; also: nearly all actives have a fitted effect of over 65% in size
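Galactose-induced alpha-syn yeast (OD600=0.02, raffinose-pregrown) + pinned cpd, 24 hr, 30 deg C; growth by BacTiter-Glo luminescence. Growth restoration scores as activation.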
TDP-43 yeast inh – rescues yeast growth from TDP-43 toxicity | TDP-43 expressing yeast growth rescue, BacTiter-Glo, 24 h | Potency, µM (doses to about 46.1 µM), actives largely listed as activators | actives 1.8% (n = 410,000); also: nearly all actives have a fitted effect of over 50% in size
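In this qHTS, compounds that restore growth of yeast expressing TDP-43 appear as activators. Cells (OD600=0.02, galactose medium, raffinose-pregrown) are incubated with compound 24 hr at 30 deg C and growth is quantified by BacTiter-Glo.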
FUS suppressor – rescues growth of FUS-expressing yeast | Potency, µM (series often up to 76.6 µM), hits mostly activators | S. cerevisiae FUS-expressing, growth rescue, OD600, 24 h | actives 0.24% (n = 390,000); also: nearly all actives have a fitted effect of over 55% in size
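S. cerevisiae expressing FUS from galactose induction served as the toxicity model. Growth after 24hr at 30C, read as absorbance at 600 nm, indicates suppression of toxicity; compounds dosed at several concentrations.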
PTHR1 ag – PTHR1 (human) receptor agonism; Potency, µM (highest dose often 115 µM), actives largely listed as activators; HEK293 GP2 PTHR1 cells, GloSensor cAMP luminescence, 1 h; Q03431; actives 0.075% (n = 410,000); AID 743266; also: nearly all actives have a fitted effect of over 55% in size
Target sequence (Q03431 whole entry, looked up): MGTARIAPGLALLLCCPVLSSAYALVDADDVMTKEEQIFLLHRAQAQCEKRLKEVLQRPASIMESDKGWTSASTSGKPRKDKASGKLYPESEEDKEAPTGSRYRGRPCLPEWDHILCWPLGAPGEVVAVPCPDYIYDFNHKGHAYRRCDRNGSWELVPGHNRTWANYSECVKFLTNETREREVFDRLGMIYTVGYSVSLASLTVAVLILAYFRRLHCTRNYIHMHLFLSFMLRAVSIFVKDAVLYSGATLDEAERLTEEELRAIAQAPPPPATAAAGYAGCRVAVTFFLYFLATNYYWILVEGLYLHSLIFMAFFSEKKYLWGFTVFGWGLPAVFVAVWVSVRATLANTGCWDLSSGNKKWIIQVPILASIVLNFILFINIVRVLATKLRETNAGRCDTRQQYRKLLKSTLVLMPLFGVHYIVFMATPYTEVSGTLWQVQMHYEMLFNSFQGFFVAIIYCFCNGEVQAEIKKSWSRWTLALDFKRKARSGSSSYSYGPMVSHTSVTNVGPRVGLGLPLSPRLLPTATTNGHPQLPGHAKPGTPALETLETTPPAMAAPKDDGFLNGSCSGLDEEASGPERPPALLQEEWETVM
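HEK-293-derived GP2 cells expressing PTHR1 and a GloSensor cAMP reporter, 3,000/well, plated overnight, given luciferin plus IBMX (each 0.5 mM as added) for 1 h at 37 °C, then compound for 1 h at 37 °C. Luminescence was read after 15 min at room temperature.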
LDHA inh – inhibitors of human lactate dehydrogenase A. activity change, % (values are at about 110 or 230 µM). P00338. actives 0.15% (n = 480,000). purified LDHA, NADH/diaphorase-resazurin fluorescence; active compounds read low; in the data active = activity change below about -30%; inconclusive = mostly about -25% to -30%
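Resorufin fluorescence (ex540/em590), read at 0 and 20 min after diaphorase/resazurin addition, reports the NADH left after a 5 min room-temperature reaction of 2 nM human LDH5 with 0.06 mM NADH and 0.2 mM pyruvate.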
Abeta yeast res – restores growth of yeast expressing A-beta42 peptide; yeast expressing A-beta42, growth rescue, OD600, 48 h; response scale: 0% DMSO, 100% iron-clioquinol control; Potency, µM (titrated, usually from 46.1 µM), most hits filed as activators; actives 0.063% (n = 410,000); also: nearly all actives have a fitted effect of over 55% in size
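Yeast A-beta toxicity model in growth medium with pinned compounds, 48 h at 30 C; growth read as absorbance at 600 nm. Normalized to FeCl3/clioquinol equimolar mix (positive) and DMSO (negative).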
Large screens that a line does not name were inactive. Most compounds without a hit are left out; they make up all but 1.9% or so of the library. Unless noted, calls follow the shape of the dose curve; as a rule, active = well fitted curve in the direction sought with a large enough effect; inconclusive = small, poorly fitted or top-dose-only effect, or another doubt; inactive = no such curve, though single readings can be large; an effect the other way counts as inactive or inconclusive.

CC(=O)Nc1cc(NC(=O)C2(C)CC2(Cl)Cl)ccc1C (stereo not given)	none (no result: aSyn yeast inh, TDP-43 yeast inh, FUS suppressor, PTHR1 ag, Abeta yeast res)
COc1ccc(-c2csc(C(C)(O)c3ccc(F)c(F)c3)n2)cc1OC (stereo not given)	TDP-43 yeast inh 22µM
O=[N+]([O-])c1ccc(-c2ccc(/C=N/Nc3nc(N4CCCCC4)nc(N4CCCCC4)n3)o2)cc1	TDP-43 yeast inh 14.1µM
Cc1ccc(C(=O)c2cc3c(cc2[N+](=O)[O-])OCCO3)cc1	TDP-43 yeast inh 12.6µM
COc1ccc(-n2ncc(C(=O)NCc3ccc4c(c3)OCO4)c2C2CCN(C(=O)OC(C)(C)C)CC2)cc1	FUS suppressor 31.6µM (no result: aSyn yeast inh)
COc1ccc(C(C)=O)cc1CN1CCCC(C)C1 (stereo not given)	none (no result: aSyn yeast inh, TDP-43 yeast inh, FUS suppressor, PTHR1 ag, Abeta yeast res)
COC(=O)Cn1c2ccccc2c(=O)n1C(C)CBr (stereo not given)	none
S=C(c1ccc(OCc2ccccc2)cc1)N1CCCC1	none
O=S(=O)(Nc1ccc2c3c(cccc13)CC2)c1ccc(F)cc1	aSyn yeast inh inconclusive, TDP-43 yeast inh inconclusive
O=C(N/N=C\c1c(O)ccc2ccccc12)c1cncc(Br)c1	aSyn yeast inh 20µM, Abeta yeast res inconclusive
Cn1nnc2c(NCc3ccccc3Cl)ncnc21	TDP-43 yeast inh inconclusive, PTHR1 ag inconclusive (no result: aSyn yeast inh)
COc1ccc(S(=O)(=O)Oc2ccc3cccc(N)c3c2)cc1	aSyn yeast inh inconclusive, TDP-43 yeast inh 16µM, Abeta yeast res inconclusive
COc1ccc(S(=O)(=O)Nc2cccc(-c3ccc(N4CCCC4)nn3)c2)cc1OC	none (no result: aSyn yeast inh)
CCOc1ccccc1NC(C)C(=O)Nc1cc(C(F)(F)F)ccc1N1CCOCC1 (stereo not given)	TDP-43 yeast inh 13µM (no result: FUS suppressor)
O=C(Nc1nc(-c2cccs2)cs1)c1ccc(Cl)s1	TDP-43 yeast inh 3.5µM
Cc1ccc(Cl)cc1N1CCN(CC(=O)N(C)CC(=O)Nc2ccccc2C(F)(F)F)CC1	none (no result: aSyn yeast inh, TDP-43 yeast inh, FUS suppressor, PTHR1 ag, Abeta yeast res)
COc1ccccc1-n1c(SCC(=O)O)nc2c(sc(=S)n2-c2ccccc2C)c1=O	none
CSc1ccc(CNC(=O)c2cccc(-c3ccc(S(=O)(=O)N4CCCCC4)cc3)c2)cc1	none (no result: aSyn yeast inh, TDP-43 yeast inh, FUS suppressor, PTHR1 ag, Abeta yeast res)
C/C=C/C1=CC(=O)C[C@H](c2ccc(F)cc2)C1	none
O=C(c1ccc(F)cc1F)N1CCCC(c2nc(-c3ccc(F)cc3)no2)C1 (stereo not given)	none
COc1ccc(CC2C(=O)N(C)c3ccc(Br)cc32)cc1 (stereo not given)	none (no result: aSyn yeast inh, TDP-43 yeast inh, FUS suppressor, PTHR1 ag, Abeta yeast res)
CCn1c(NC(=O)COc2ccc(C)cc2)nc2ccccc21	none (no result: aSyn yeast inh, TDP-43 yeast inh, FUS suppressor, PTHR1 ag, Abeta yeast res)
CCn1nc(C(=O)Nc2ccc(OC)c(OCCOC)c2)c2ccccc2c1=O	none (no result: aSyn yeast inh, TDP-43 yeast inh, FUS suppressor, PTHR1 ag, Abeta yeast res)
Cc1cccc(C)c1NC(=O)CN(C)C(=O)COC(=O)c1cccnc1Nc1ccccc1F	none (no result: aSyn yeast inh, TDP-43 yeast inh, FUS suppressor, PTHR1 ag, Abeta yeast res)
CC(C)(C)c1ccc(-c2nc(SCC(=O)Nc3ccc(Cl)cc3)[nH]c(=O)c2C#N)cc1	LDHA inh -31
CC(O)(c1ccccc1)c1nc(-c2cccc(C#N)c2)cs1 (stereo not given)	TDP-43 yeast inh 20µM, Abeta yeast res inconclusive
CCOc1ccc(NCc2cccn2-c2nnc(N3CCC(C(=O)NCCc4ccc(OC)c(OC)c4)CC3)s2)cc1	FUS suppressor 25µM (no result: aSyn yeast inh)
O=S(=O)(Nc1cccc2cccnc12)c1ccc2ccccc2c1	aSyn yeast inh 17.8µM (no result: TDP-43 yeast inh, FUS suppressor, PTHR1 ag, Abeta yeast res)
CCc1c(C)sc(NC(=O)C2CCCO2)c1C#N (stereo not given)	TDP-43 yeast inh 22µM
O=C(CSc1nc2ccccc2c(=O)n1-c1ncn[nH]1)Nc1ccccc1	none (no result: aSyn yeast inh, TDP-43 yeast inh, FUS suppressor, PTHR1 ag, Abeta yeast res)
COc1cccc(C(C)(O)c2nc(-c3ccc(F)c(Cl)c3)cs2)c1 (stereo not given)	none
COc1ccc(NC(=O)COC(=O)CCCN2C(=O)c3ccccc3C2=O)cc1Cl	TDP-43 yeast inh 35µM (no result: FUS suppressor)

Bioassay records: PubChem BioAssay, National Center for Advancing Translational Sciences (NCATS)
